What was measured:
Settings in all cases: concentration: 1 μM, replicates: in singlicate; n = 1
JNK1 = system: T1, JNK1
T1 construct: gene MAPK8

JNK2 = system: T2, JNK2
T2 construct: gene MAPK9

JNK3 = system: T3, JNK3
T3 construct: gene MAPK10

KIT-autoinhibited = system: KIT-autoinhibited
KIT = system: KIT
LATS1 = system: LATS1
LATS2 = system: LATS2
LCK = system: LCK
LIMK1 = system: LIMK1
LIMK2 = system: LIMK2
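Note: KINOMEscan kinase panel screen.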

SMILES	%Inh (JNK1)	%Inh (JNK2)	%Inh (JNK3)	%Inh (KIT-autoinhibited)	%Inh (KIT)	%Inh (LATS1)	%Inh (LATS2)	%Inh (LCK)	%Inh (LIMK1)	%Inh (LIMK2)
CSc1nn2c(=O)cc(N3CCOCC3)nc2n1Cc1cccc(Cl)c1Cl [GSK2347225]	11%	26%	10%	0%	23%	9%	9%	31%	11%	19%
COC(=O)c1c(-c2ccccc2)c2cc(Cl)ccc2c(=O)n1Cc1ccc(S(C)(=O)=O)cc1	98.8%	99.5%	99.4%	0%	56%	30%	19%	13%	1%	0%
COc1ccc(-c2oc3ncnc(N)c3c2-c2ccc(OC)cc2)cc1 [SB-589132]	30%	10%	0%	29%	49%	100%	0%	54%	24%	8%
CN1CCC(n2cnc(-c3ccc(F)cc3)c2-c2ccnc(NC3CCNCC3)n2)CC1 [SB-229482]	71%	96%	92.4%	0%	25%	0%	8%	0%	0%	30%
Cn1ccc2ncnc(Oc3ccc(NC(=O)Nc4cccnc4)c(Cl)c3)c21	0%	0%	0%	0%	98.7%	23%	0%	0%	0%	0%

Source: publication PMC5540273 (PLoS ONE, 2017)
